Test: JC-1 mitochondrial signal, unstimulated MM1S myeloma – cell-based, JC-1 fluorescence, 24 h, 100 nL compound, profiling panel (AID 1170); also: test concentration not given here
Settings: MM1S mitochondrial potential, higher = more signal

Row | Compound | z-score
1 | COC(=O)[C@@]1(Cc2ccc(OC)cc2)[C@H]2c3cc(C(=O)N4CCCC4)n(CCc4ccccn4)c3C[C@H]2CN1C(=O)c1ccccc1 | 0.00382
2 | CC(=O)N1Cc2ccccc2C[C@@]2(N=C(c3ccc(OCCCO)cc3)O[C@H]2c2ccccc2)C1=O | -0.438
3 | CC(C)NC(=O)[C@@]1(c2ccc([N+](=O)[O-])cc2)CC(=O)N(C(C)C)[C@@H]1c1ccc(CO)cc1 | -0.228
4 | CC(C)C(O)C1C=CC2C(=O)N(C)C(=O)C2N1N1CCCCC1 (configuration not stated) | -0.189
5 | CCCC[C@@H]1C[C@H]1[C@@H](NC(=O)c1ccccc1)c1ccccc1 | -1.25
6 | CCN(CC)c1ccc(N2CC=CC34O[C@@H]5/C=C\CCCOC(=O)C5[C@H]3C(=O)N(CCCO)[C@@H]4C2=O)cc1 (some centres not stated) | 0.918
7 | COc1ccc(C(O)C2C=CC3C(=O)N(c4ccccc4)C(=O)C3N2Nc2ccccc2)c2ccccc12 (configuration not stated) | -0.978
8 | O=[N+]([O-])c1ccc(C[n+]2ccc(CCCO)cc2)o1 | 0.5
9 | C[N+](C)(C)CCCCNC(=O)[C@H]1C[C@H]2C(=O)N3CCC[C@H]3C(=O)N2[C@H]1c1ccc(O)cc1 | -0.38
10 | COCCOC(=O)N1C(=O)[C@@]2(c3ccccc31)[C@H](C(=O)N1CCCCCCC1)[C@H]1C(=O)O[C@H](c3ccccc3)[C@H](c3ccccc3)N1[C@@H]2c1ccccc1OCCO | -1.04
11 | C=CCC(OC(C)=O)[C@@H]1[C@@H](N(Cc2ccc(-c3ccccc3)cc2)C(=O)c2ccc(C)cc2)c2cc(OCCCO)ccc2N1C(=O)Cc1ccc(OC)cc1 (some centres not stated) | -0.496
12 | COC(=O)[C@@]1(Cc2ccc(OC)cc2)[C@H]2c3cc(C(=O)N4CCCC4)n(C[C@H](O)CO)c3C[C@H]2CN1C(=O)c1ccccc1 | -1.03

Source: PubChem BioAssay
